Results published in the supplement of paper PMC5407854, “Inhibitor of ppGalNAc-T3-mediated O-glycosylation blocks cancer cell invasiveness and lowers FGF23 levels” (eLife, 2017).
In all, about 1,700 compounds were measured (“T3 sensor activation Q score (MG/GFP ratio z-score vs DMSO controls)”: median about 0.25, highest 2% from about 1.9 on). This excerpt belongs to a sample that is enriched for the highest values.

System: ppGalNAc-T3 sensor
Experiment: T3 sensor activation Q score (MG/GFP ratio z-score vs DMSO controls) (SD units); higher = more sensor activation (inhibition of ppGalNAc-T3 glycosylation)
Details: HEK293 sensor cells; 10 µM; 6 h
Method: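 Cells were treated with compound at 10 uM for 6 h, then MG/GFP ratio was read by flow cytometry (10,000 cells per well, duplicate wells). Q = (R - R_neg)/SD_neg relative to DMSO vehicle controls; the signal rises when the glycosyltransferase is inhibited.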

| Compound | T3 sensor activation Q score |
| --- | --- |
| CCOC(=O)c1ccc2[nH]c(-c3ccc(S(=O)(=O)F)cc3)cc(=O)c2c1 | 0.95 |
| COc1ccc2c(c1)NP(=S)(Oc1ccccc1)N2 (stereo not given) | -0.15 |
| CCC1CCC(C)N(N=O)C1 (stereo not given) | 1.05 |
| Oc1cccc2nc3ccccc3nc12 | -0.35 |
| CN1C(=O)CC[C@@]2(C)C1=CC[C@@H]1[C@@H]2CC[C@@]2(C)[C@H]1CC[C@]2(C)O | 0.4 |
| C=CCNC(=S)Nc1ccc(OC(=O)Nc2ccc(Cl)c(Cl)c2)cc1 | 0.4 |
| CC12CCC3C(CC=C4CC(O)CCC43C)C1C/C(=C\N1CCCC1)C2=O (stereo not given) | 1.9 |
| Nc1nc(N)c2cnnn2n1 | 0.5 |
| FCCN(CCF)c1cccc(Cl)c1 | 1.9 |
| CC(=O)Nc1cc([As](=O)(O)O)ccc1O | 1.4 |
| C[C@H]1CC[C@@]2(C)[C@@H](CC[C@@H]3[C@@H]2CC[C@]2(C)[C@@H](O)CC[C@@H]32)C1 | 3 |
| CC(CC(C#N)(c1ccccc1)c1ccccc1)N1CCCCC1 (stereo not given) | 0.05 |
| CC[C@@]1(O)C(=O)OCc2c1cc1n(c2=O)Cc2cc3ccccc3nc2-1 | -1.75 |
| O=c1cccc2n1C[C@H]1C[C@@H]2CN2CCCC[C@@H]12 | 0.2 |
| CC12CCC3C(CCC4Cc5[nH]c6ccccc6c5CC43C)C1CCC2O (stereo not given) | 0.6 |
| O=C1N(c2nncs2)CCN1[N+](=O)[O-] | 2.65 |
| NC(=S)c1cn([C@@H]2O[C@H](CO)[C@@H](O)[C@H]2O)c2ncnc(N)c12 | 4.95 |
| Cn1cc(C=O)c2nccnc21 | -1.5 |
| c1ccc2c(c1)Sc1ccccc1N2CC1CN2CCC1CC2 (stereo not given) | -0.15 |
| c1ccc2nc(OCCN3CC3)ccc2c1 | 1 |
| O=C(NC(=O)c1c(F)cccc1F)Nc1cc(Cl)c(F)c(Cl)c1F | -0.65 |
| O=C(OC1CCCCC1)c1ccccc1C(=O)OC1CCCCC1 | 0.2 |
| CC1(C)CC(=O)CC(C)(C)N1O | -1.9 |
| C1CC2NCCC3NCCC(N1)N32 (stereo not given) | -0.95 |
| CN1C2c3ccccc3C3C4c5ccccc5C(C31)C(C2[N+](=O)[O-])N4C (stereo not given) | 1.1 |
